Results reported in publication PMC7819943, “Rice protein-binding microarrays: a tool to detect cis-acting elements near promoter regions in rice”.
In all, about 68,000 sequences were measured (“fluorescence intensity (a.u.)”: median about 9,100, highest 2% from about 16,000 on). The sample as a whole holds a higher share of the highest values than the screen did.

biological target: OsWRKY34 (Oryza sativa, UniProt Q0JBA9 1-250); test: protein-binding microarray (RPBM); PBS, 2% BSA, 51.3 ng/ul salmon testes DNA, 50 uM zinc acetate, 200 nM TF, 25 C, 1 h; high values mean tight binding; conditions: protein: recombinant; tags: N-terminal polyhistidine and DsRed monomer fusion (pET32a); label: CyDye5-dUTP incorporated in the synthesized complementary strand; 3' TTTTT single-stranded linker to array surface; dsDNA, one strand shown
Sequence (Q0JBA9 entry or part of it): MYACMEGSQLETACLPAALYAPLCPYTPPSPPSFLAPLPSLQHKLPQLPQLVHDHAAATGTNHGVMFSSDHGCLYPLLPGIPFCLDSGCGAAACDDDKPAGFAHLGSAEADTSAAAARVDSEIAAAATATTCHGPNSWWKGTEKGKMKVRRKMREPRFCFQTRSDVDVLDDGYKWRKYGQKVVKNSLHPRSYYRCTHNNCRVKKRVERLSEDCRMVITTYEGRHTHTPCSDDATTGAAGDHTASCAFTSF
Procedure, shortened: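 The binding signal for each feature is its fluorescence intensity in arbitrary units. An Axon 4000B scanner was used to read a custom Agilent array that had been made double-stranded with Cy5-dUTP primer extension, blocked with 2% BSA, incubated at 25 °C for 1 h with 200 nM protein in PBS, 2% BSA, salmon testes DNA and 50 µM zinc acetate, and washed. The protein was an N-terminal polyhistidine–DsRed transcription factor fusion from E. coli BL21-CodonPlus, purified on Ni–NTA.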

In order of rising binding signal:
1. CTCTTGGCGATTTGCGGAAGTTGTTGTTGTCCCCTTGCTCCGGAGTCACCTAGTGCAG  8060 fluorescence intensity (a.u.)
2. ATCCCCATTTTTTTCCCAAGTGGTACACTGAAATTTTTTTCGGAGTCACCTAGTGCAG  8100 fluorescence intensity (a.u.)
3. TGCGTGTTGTGTGTGTGGGTGATCTTTGGCGCGCCTCGTCCGGAGTCACCTAGTGCAG  8120 fluorescence intensity (a.u.)
4. ATATAGCCTACTACTAGCTCCAAATCATCTATAGTCAATGCGGAGTCACCTAGTGCAG  8120 fluorescence intensity (a.u.)
5. TTAGCAAAAACATATCCTTTCTTGCCACACTACTAAGCCACGGAGTCACCTAGTGCAG  8160 fluorescence intensity (a.u.)
6. ATTTGATTTATTGTTAAATATACTTTCATGTACACATATACGGAGTCACCTAGTGCAG  8240 fluorescence intensity (a.u.)
7. AATTTTTATATTGTTGACCTGCAGATCCTTATGTTGGACTCGGAGTCACCTAGTGCAG  8260 fluorescence intensity (a.u.)
8. TTCCCCACCACCACCAACCCAGACCGGCCGCGGCCTATATCGGAGTCACCTAGTGCAG  8270 fluorescence intensity (a.u.)
9. AGTACTCCTCCGTTCTAAATTAGATGTCGTTTTGATTTTTCGGAGTCACCTAGTGCAG  8570 fluorescence intensity (a.u.)
10. AAATGTGGTTTTGATGGTTTCCAACATATATTTATCGGTTCGGAGTCACCTAGTGCAG  8570 fluorescence intensity (a.u.)
11. TCGCTGTGAGTGGAGGAGGAGGAGGAAGGGGAGGAGGATGCGGAGTCACCTAGTGCAG  8630 fluorescence intensity (a.u.)
12. GCTGGGAGTTAGAACGGTGATCCATCTAGATGTAATGGTCCGGAGTCACCTAGTGCAG  8740 fluorescence intensity (a.u.)
13. TTCTCCGTGTTAATATCACTTACGTCAAGGACCTATTTGTCGGAGTCACCTAGTGCAG  8750 fluorescence intensity (a.u.)
14. TGGAGGTGGGGAGGATGCGGGAGAGGGAGGTGATGATGGGCGGAGTCACCTAGTGCAG  8790 fluorescence intensity (a.u.)
15. CTCCGTTTTCACCCCTATGTATAGTTTATATGTAAATTGCCGGAGTCACCTAGTGCAG  8830 fluorescence intensity (a.u.)
16. CAGTTTTTGAGGTAGAAGGGTATCATTGTAATTTTGCATCCGGAGTCACCTAGTGCAG  8850 fluorescence intensity (a.u.)
17. TTATCAAATTCCGATCAAATCATTCCTCGTCGGCGTCCATCGGAGTCACCTAGTGCAG  8880 fluorescence intensity (a.u.)
18. TTTATAGATGGGGAAGGGGTGGCAACTAGAGACGCGACGGCGGAGTCACCTAGTGCAG  9070 fluorescence intensity (a.u.)
19. GGATTGCCGGTTTTTGGTGTCCTTTTCGCATCAGCTTTAGCGGAGTCACCTAGTGCAG  9120 fluorescence intensity (a.u.)
20. TTTTGCCATCTGGTAATCCCTCTACCACCAACAGCTACAACGGAGTCACCTAGTGCAG  9220 fluorescence intensity (a.u.)
21. ACACGGCCACCCGCATCCGCACCACCCGCAAGCCGCGACGCGGAGTCACCTAGTGCAG  9450 fluorescence intensity (a.u.)
22. AACGTACCACTCCCGTGGGCCGGACCAACACTCCTTCCCACGGAGTCACCTAGTGCAG  9510 fluorescence intensity (a.u.)
23. GGGGTGGGGTGGAGAGGGTGAAGCGGCGACGGTGACGATGCGGAGTCACCTAGTGCAG  9870 fluorescence intensity (a.u.)
24. TTTTCTCACATGTTTGACCATTCGTCTTATTCAAAAATTTCGGAGTCACCTAGTGCAG  9990 fluorescence intensity (a.u.)
25. GGGTGTAATTTTTGTTTTACATGTACGGAATTTTTTACTCCGGAGTCACCTAGTGCAG  10800 fluorescence intensity (a.u.)
26. TGGGAGGGTTTCTGATCATCAGCTGTCCTCTTTACCGGCACGGAGTCACCTAGTGCAG  11300 fluorescence intensity (a.u.)
27. CGATGTGATTTAGTGAAAAATTTTAGGGTGGGCTAAACAGCGGAGTCACCTAGTGCAG  11500 fluorescence intensity (a.u.)
28. TAGATGATGCTGTTAACTTTTTCTCACATGTTTGACCATTCGGAGTCACCTAGTGCAG  12700 fluorescence intensity (a.u.)
29. GACGCCGTTAACTTTTTCTCACATGTTTAACCATTCGTCTCGGAGTCACCTAGTGCAG  12700 fluorescence intensity (a.u.)
30. TTTCTCACATGTTTGACCATTCGTCTTATTCAAAAATTTTCGGAGTCACCTAGTGCAG  12800 fluorescence intensity (a.u.)
31. GGCGTGTTGGTGTGCGTGGATTGGGTGGGTGAGGAGGATGCGGAGTCACCTAGTGCAG  13000 fluorescence intensity (a.u.)
32. CGGTGAGGGGTGGACTGGGAGTGCGTGGGTGGGTGTGATGCGGAGTCACCTAGTGCAG  13400 fluorescence intensity (a.u.)
33. GTGAGGTGGGGTGGTGTGGCTTCTGCTGCTGCTGCTACTGCGGAGTCACCTAGTGCAG  15100 fluorescence intensity (a.u.)
34. ATAGATGACGCCGTTGATTTTTTCTCACATGTTTGACCGTCGGAGTCACCTAGTGCAG  15600 fluorescence intensity (a.u.)
35. AGATGACGCCATTGACTTTTTCTCACATGTTTGACCATTCCGGAGTCACCTAGTGCAG  15800 fluorescence intensity (a.u.)
36. TTGTTACTTTAATTTGTACATCATCATGCGGGTCCGTATACGGAGTCACCTAGTGCAG  16600 fluorescence intensity (a.u.)
37. GTGTGGAGGTGGTGGGGAGTGTGAGGAGAGGGAGGGGATGCGGAGTCACCTAGTGCAG  18000 fluorescence intensity (a.u.)
38. GACGCCGTTGATTTTTTCTCACATGTTTGACCATTCGTCTCGGAGTCACCTAGTGCAG  18000 fluorescence intensity (a.u.)
39. GACTGGGAGGATGAGGGGTGGGTGGGTGTGGCTGCTTCTGCGGAGTCACCTAGTGCAG  19100 fluorescence intensity (a.u.)
40. GTGAAGCGATCTGTATTGGTGGAGGGGAGGGGAGGGGATGCGGAGTCACCTAGTGCAG  24000 fluorescence intensity (a.u.)
41. TAGATGACGTCGTTGACTTTTTCTCACATGTTTGACCATTCGGAGTCACCTAGTGCAG  28800 fluorescence intensity (a.u.)
42. GACGCTGTTGACTTTTTCTCACATGTTTGACCATTCGTCTCGGAGTCACCTAGTGCAG  28900 fluorescence intensity (a.u.)
